In article PMC7862700, “An all-to-all approach to the identification of sequence-specific readers for epigenetic DNA modifications on cytosine”:

What was measured:
Test in all cases: DAPPL (digital affinity profiling via proximity ligation, sequencing); 10 mM Tris-HCl pH 7.5, 50 mM NaCl, 1 mM DTT, 4% glycerol, room temperature, 30 min; GST-TFs on glutathione beads, 16-mer random dsDNA library, 0.1% formaldehyde crosslink after washing; high values mean tight binding
Settings in all cases: protein: recombinant; tags: N-terminal GST; dsDNA, one strand shown
FEV = molecular target: T1, FEV (Homo sapiens, UniProt Q99581 1-238)
T1 sequence: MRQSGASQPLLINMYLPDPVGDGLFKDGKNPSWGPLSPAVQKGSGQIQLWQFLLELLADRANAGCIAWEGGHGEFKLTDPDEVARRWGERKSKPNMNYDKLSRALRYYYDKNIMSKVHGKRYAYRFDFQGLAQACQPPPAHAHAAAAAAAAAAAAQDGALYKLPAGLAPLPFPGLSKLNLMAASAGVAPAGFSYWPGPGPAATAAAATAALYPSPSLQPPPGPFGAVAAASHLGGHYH
How it was run: (§1)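 After expression in yeast as GST fusions, human transcription factors were bound to glutathione beads, DNA-barcoded and mixed with a tag-only sample. The pools were incubated with 200 nmole of a 16-mer random double-stranded DNA library in Tris/NaCl/DTT/glycerol buffer (30 min, room temperature), washed and crosslinked with 0.1% formaldehyde. Proximity ligation with BsaI/T4 ligase ran for 1 h at 37 °C, before PCR amplification and sequencing on an Illumina NextSeq500. Binding signal is a hexamer's read frequency for a factor divided by its frequency for the tag-only sample.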

ETV5 = ETV5 (Homo sapiens, UniProt P41161 1-510)
How it was run: as §1

SPIC = molecular target: T2, SPIC (Homo sapiens, UniProt Q8N5J4 1-248)
T2 sequence: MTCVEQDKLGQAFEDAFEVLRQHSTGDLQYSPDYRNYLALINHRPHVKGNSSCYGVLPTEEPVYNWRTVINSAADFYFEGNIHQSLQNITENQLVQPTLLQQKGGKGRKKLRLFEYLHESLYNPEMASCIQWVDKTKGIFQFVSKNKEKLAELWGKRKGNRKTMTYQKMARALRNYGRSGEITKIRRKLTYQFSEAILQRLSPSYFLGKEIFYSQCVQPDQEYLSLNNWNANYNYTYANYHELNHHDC
How it was run: as §1

ELF4 = ELF4 (Homo sapiens, UniProt Q99607 1-663)
How it was run: as §1

ELK4 = molecular target: T3, ELK4 (Homo sapiens, UniProt P28324-2 1-405)
T3 sequence: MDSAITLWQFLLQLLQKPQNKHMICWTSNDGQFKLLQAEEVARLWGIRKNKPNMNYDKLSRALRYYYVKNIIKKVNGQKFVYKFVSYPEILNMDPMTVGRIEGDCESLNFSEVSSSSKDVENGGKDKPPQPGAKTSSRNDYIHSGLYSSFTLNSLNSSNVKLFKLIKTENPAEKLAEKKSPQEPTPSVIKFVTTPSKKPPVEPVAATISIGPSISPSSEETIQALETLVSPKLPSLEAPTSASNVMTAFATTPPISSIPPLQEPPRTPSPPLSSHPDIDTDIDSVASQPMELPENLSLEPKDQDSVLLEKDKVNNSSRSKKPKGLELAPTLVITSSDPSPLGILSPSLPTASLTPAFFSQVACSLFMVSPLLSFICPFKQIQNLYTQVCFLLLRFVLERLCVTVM
How it was run: as §1

ETV2 = molecular target: T4, ETV2 (Homo sapiens, UniProt O00321 1-342)
T4 sequence: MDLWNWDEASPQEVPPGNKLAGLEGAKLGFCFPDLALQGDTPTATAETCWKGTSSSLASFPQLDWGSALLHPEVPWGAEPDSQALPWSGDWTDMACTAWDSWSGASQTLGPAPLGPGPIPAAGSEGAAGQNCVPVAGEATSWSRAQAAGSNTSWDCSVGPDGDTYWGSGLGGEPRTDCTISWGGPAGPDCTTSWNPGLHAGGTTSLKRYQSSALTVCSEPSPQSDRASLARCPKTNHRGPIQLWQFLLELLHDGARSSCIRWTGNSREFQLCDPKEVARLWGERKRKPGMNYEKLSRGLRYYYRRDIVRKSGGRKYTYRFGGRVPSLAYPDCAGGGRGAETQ
How it was run: as §1

ELF3 = molecular target: T5, ELF3 (Homo sapiens, UniProt P78545 1-371)
T5 sequence: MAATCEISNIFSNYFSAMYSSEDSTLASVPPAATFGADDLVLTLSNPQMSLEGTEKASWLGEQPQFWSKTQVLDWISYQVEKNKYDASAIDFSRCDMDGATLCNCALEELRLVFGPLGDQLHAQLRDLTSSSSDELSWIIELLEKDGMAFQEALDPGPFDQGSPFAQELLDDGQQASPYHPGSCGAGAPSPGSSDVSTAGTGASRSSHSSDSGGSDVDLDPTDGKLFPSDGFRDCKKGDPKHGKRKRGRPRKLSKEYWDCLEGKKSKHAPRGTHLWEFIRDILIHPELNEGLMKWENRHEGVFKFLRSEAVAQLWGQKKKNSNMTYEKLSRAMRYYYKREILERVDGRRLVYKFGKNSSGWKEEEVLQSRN
How it was run: as §1

ERF = molecular target: T6, ERF (Homo sapiens, UniProt P50548 1-548)
T6 sequence: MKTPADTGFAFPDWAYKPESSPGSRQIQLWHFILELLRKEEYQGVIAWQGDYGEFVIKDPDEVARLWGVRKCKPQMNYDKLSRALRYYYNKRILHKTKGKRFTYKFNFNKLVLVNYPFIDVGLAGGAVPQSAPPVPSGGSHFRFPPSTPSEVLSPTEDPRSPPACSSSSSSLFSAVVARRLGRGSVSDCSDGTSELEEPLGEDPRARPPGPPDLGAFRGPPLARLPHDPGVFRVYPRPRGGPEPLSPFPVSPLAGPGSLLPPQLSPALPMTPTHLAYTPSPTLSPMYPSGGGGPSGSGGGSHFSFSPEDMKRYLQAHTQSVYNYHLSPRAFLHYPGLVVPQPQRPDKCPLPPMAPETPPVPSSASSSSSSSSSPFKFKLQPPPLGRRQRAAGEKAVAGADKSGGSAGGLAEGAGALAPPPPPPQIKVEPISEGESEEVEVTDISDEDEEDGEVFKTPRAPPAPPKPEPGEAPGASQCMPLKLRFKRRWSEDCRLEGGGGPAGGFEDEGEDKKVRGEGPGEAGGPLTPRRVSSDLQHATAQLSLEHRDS
How it was run: as §1

ETV3L = molecular target: T7, ETV3L (Homo sapiens, UniProt Q6ZN32 1-361)
T7 sequence: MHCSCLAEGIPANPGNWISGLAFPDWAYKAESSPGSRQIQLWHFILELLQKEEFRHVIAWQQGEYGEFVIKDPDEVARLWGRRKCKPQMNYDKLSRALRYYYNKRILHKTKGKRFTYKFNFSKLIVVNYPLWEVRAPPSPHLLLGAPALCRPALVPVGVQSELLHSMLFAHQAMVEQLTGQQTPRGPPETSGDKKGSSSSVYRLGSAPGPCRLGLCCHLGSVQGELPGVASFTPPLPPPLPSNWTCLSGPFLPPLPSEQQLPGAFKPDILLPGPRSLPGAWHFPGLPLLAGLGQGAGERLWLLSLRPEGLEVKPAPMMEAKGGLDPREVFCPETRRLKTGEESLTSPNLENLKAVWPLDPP
How it was run: as §1

ETS2 = molecular target: T8, ETS2 (Homo sapiens, UniProt P15036 1-469)
T8 sequence: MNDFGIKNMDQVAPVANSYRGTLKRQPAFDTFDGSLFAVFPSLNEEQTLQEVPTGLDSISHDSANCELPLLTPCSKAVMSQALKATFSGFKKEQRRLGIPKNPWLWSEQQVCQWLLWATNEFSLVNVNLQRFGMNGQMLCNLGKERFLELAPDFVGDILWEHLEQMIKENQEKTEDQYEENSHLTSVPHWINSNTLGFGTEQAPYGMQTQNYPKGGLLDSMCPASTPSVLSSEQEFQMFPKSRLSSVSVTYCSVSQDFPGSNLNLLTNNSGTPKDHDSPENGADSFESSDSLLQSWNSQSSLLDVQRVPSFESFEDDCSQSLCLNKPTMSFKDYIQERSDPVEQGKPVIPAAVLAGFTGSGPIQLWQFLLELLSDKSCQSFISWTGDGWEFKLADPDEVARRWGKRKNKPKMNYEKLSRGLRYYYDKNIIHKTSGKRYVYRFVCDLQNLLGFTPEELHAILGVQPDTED
How it was run: as §1

SPDEF = molecular target: T9, SPDEF (Homo sapiens, UniProt O95238 1-335)
T9 sequence: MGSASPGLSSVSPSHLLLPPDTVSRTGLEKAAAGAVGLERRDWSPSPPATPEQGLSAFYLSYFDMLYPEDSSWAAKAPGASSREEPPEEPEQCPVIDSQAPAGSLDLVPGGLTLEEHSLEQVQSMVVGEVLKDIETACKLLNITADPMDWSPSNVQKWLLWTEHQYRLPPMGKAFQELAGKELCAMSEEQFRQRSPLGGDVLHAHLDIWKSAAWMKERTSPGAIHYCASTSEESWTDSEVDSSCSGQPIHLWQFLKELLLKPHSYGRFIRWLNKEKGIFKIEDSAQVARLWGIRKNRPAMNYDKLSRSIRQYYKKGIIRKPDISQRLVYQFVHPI
How it was run: as §1

ETV7 = molecular target: T10, ETV7 (Homo sapiens, UniProt Q9Y603 1-341)
T10 sequence: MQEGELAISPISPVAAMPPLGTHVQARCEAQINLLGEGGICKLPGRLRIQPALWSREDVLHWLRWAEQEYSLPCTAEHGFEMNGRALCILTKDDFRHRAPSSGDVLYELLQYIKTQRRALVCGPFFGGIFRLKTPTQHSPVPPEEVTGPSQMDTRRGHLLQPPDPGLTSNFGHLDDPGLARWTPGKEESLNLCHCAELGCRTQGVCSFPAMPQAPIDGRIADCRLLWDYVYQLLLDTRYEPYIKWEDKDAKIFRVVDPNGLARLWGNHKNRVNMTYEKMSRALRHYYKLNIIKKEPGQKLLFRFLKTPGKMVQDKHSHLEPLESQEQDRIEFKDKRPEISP
How it was run: as §1

ELF5 = molecular target: T11, ELF5 (Homo sapiens, UniProt Q9UKW6-2 1-255)
T11 sequence: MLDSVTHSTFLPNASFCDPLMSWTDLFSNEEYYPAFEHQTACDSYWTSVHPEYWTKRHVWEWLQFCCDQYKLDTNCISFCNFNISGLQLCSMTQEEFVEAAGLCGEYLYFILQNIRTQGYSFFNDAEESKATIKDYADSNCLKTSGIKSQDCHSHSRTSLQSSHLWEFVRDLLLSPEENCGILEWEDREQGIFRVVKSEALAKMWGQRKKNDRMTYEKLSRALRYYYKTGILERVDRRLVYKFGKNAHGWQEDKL
How it was run: as §1

ETV6 = ETV6 (Homo sapiens, UniProt P41212 1-452)
How it was run: as §1

ETV3 = molecular target: T12, ETV3 (Homo sapiens, UniProt P41162-2 1-143)
T12 sequence: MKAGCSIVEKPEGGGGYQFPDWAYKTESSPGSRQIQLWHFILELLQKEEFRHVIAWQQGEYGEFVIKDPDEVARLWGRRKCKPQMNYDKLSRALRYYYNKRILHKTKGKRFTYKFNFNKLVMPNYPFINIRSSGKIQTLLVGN
How it was run: as §1

ETV1 = ETV1 (Homo sapiens, UniProt P50549 1-477)
How it was run: as §1

Sequence of ELF4 (Q99607 whole entry): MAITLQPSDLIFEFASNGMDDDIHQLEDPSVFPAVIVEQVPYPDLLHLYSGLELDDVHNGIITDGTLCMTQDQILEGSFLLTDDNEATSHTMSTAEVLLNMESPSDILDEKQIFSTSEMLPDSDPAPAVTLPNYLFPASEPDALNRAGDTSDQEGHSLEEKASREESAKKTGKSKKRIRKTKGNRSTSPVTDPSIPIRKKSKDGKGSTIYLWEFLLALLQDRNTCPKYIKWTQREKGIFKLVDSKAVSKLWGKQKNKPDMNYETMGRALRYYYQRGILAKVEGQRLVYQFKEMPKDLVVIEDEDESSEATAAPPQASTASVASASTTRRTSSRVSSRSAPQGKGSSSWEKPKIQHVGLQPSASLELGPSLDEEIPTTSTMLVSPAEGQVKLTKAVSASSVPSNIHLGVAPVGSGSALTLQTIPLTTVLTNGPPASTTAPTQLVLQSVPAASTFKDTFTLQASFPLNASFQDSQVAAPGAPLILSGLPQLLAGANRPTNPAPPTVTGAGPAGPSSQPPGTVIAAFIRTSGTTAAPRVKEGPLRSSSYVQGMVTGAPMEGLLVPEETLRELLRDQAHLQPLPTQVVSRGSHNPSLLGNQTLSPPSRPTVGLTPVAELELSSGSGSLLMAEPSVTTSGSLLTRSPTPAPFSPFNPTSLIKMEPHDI
Sequence of ETV6 (P41212 whole entry): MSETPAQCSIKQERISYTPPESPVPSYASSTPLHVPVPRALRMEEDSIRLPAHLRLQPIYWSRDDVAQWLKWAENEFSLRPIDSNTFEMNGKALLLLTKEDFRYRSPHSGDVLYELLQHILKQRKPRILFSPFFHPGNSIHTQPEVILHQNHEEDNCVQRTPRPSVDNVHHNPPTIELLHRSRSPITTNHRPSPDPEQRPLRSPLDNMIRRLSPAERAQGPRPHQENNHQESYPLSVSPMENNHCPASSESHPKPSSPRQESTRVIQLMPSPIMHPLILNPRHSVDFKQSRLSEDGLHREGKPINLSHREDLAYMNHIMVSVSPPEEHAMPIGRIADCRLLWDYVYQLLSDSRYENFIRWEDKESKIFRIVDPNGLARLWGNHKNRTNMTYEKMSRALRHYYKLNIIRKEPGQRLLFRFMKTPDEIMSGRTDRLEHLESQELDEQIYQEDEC
Sequence of ETV5 (P41161 whole entry): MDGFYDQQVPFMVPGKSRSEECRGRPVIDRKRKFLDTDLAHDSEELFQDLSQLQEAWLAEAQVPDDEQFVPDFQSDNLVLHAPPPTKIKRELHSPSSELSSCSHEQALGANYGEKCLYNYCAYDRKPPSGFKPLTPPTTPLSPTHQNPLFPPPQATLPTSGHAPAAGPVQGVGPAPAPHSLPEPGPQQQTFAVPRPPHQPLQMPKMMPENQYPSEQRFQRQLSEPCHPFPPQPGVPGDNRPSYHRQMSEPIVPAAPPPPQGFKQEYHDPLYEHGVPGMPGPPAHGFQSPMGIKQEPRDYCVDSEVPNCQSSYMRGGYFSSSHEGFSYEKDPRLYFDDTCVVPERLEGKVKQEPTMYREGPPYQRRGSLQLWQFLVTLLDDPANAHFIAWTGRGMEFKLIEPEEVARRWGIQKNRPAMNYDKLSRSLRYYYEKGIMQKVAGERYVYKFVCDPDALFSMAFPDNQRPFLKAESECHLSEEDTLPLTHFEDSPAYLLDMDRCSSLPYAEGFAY
Sequence of ETV1 (P50549 whole entry): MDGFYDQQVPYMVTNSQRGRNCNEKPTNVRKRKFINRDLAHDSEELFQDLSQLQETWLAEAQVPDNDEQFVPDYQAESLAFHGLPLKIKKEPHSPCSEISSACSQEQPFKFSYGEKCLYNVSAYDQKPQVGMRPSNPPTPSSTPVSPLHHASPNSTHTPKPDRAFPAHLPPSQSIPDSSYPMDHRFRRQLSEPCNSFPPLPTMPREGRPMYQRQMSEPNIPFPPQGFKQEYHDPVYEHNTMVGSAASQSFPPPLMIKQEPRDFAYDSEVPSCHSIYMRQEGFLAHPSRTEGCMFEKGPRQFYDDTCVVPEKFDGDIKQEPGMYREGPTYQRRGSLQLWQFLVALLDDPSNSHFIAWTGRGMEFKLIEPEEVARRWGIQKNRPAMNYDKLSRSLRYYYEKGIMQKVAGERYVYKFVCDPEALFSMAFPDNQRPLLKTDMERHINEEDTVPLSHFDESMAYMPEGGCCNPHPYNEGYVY

Sequence | binding signal (FEV) | binding signal (ETV5) | binding signal (SPIC) | binding signal (ELF4) | binding signal (ELK4) | binding signal (ETV2) | binding signal (ELF3) | binding signal (ERF) | binding signal (ETV3L) | binding signal (ETS2) | binding signal (SPDEF) | binding signal (ETV7) | binding signal (ELF5) | binding signal (ETV6) | binding signal (ETV3) | binding signal (ETV1)
TGTGTT | 1.06 fold enrichment (6-mer frequency, TF over GST control) | 1.06 fold enrichment (6-mer frequency, TF over GST control) | 1.02 fold enrichment (6-mer frequency, TF over GST control) | 1.16 fold enrichment (6-mer frequency, TF over GST control) | 1.07 fold enrichment (6-mer frequency, TF over GST control) | 1.19 fold enrichment (6-mer frequency, TF over GST control) | 1.08 fold enrichment (6-mer frequency, TF over GST control) | 1.08 fold enrichment (6-mer frequency, TF over GST control) | 1.15 fold enrichment (6-mer frequency, TF over GST control) | 1.06 fold enrichment (6-mer frequency, TF over GST control) | 1.21 fold enrichment (6-mer frequency, TF over GST control) | 1.19 fold enrichment (6-mer frequency, TF over GST control) | 1.11 fold enrichment (6-mer frequency, TF over GST control) | 1.08 fold enrichment (6-mer frequency, TF over GST control) | – | –
ATGTAG | 1.02 fold enrichment (6-mer frequency, TF over GST control) | 1.08 fold enrichment (6-mer frequency, TF over GST control) | 1.09 fold enrichment (6-mer frequency, TF over GST control) | 1.1 fold enrichment (6-mer frequency, TF over GST control) | 1.15 fold enrichment (6-mer frequency, TF over GST control) | 1.03 fold enrichment (6-mer frequency, TF over GST control) | 1.06 fold enrichment (6-mer frequency, TF over GST control) | 1.14 fold enrichment (6-mer frequency, TF over GST control) | – | 1.08 fold enrichment (6-mer frequency, TF over GST control) | 1.09 fold enrichment (6-mer frequency, TF over GST control) | – | 1.04 fold enrichment (6-mer frequency, TF over GST control) | 1.02 fold enrichment (6-mer frequency, TF over GST control) | 1.08 fold enrichment (6-mer frequency, TF over GST control) | –
TTGCGT | – | 1.1 fold enrichment (6-mer frequency, TF over GST control) | 1.1 fold enrichment (6-mer frequency, TF over GST control) | 1.08 fold enrichment (6-mer frequency, TF over GST control) | 1.12 fold enrichment (6-mer frequency, TF over GST control) | 1.33 fold enrichment (6-mer frequency, TF over GST control) | 1.16 fold enrichment (6-mer frequency, TF over GST control) | 1.21 fold enrichment (6-mer frequency, TF over GST control) | 1.03 fold enrichment (6-mer frequency, TF over GST control) | 1.08 fold enrichment (6-mer frequency, TF over GST control) | 1.03 fold enrichment (6-mer frequency, TF over GST control) | – | 1.03 fold enrichment (6-mer frequency, TF over GST control) | 1.13 fold enrichment (6-mer frequency, TF over GST control) | 1.03 fold enrichment (6-mer frequency, TF over GST control) | 1.12 fold enrichment (6-mer frequency, TF over GST control)
